{"source": "PubChem BioAssay (NCATS)", "note": "Inconclusive results are not listed. Where a call stands in place of a potency, no number is given. Activity calls are given as the source filed them. Calls follow the shape of the dose curve; as a rule, active = well fitted inhibition curve with a large enough effect; inconclusive = small, poorly fitted or top-dose-only effect; inactive = no such curve, though single readings can be large or run the other way. Potency is read from the fitted curve at half-maximal effect.", "data": [{"assay": "Primary qHTS for inhibitors of nuclear receptor binding SET domain protein 2 (NSD2) in an RCH-ACV wild type WT cells (2C) (AID 1645877); also: nearly all actives have a fitted effect of over 70% in size", "conditions": "RCH-ACV NSD2 WT (2C) viability, CellTiter-Glo, 72 h; series mostly up to 44.9 µM", "values": [{"smiles": "COc1ccc(-n2nc(CCC(=O)N(C)O)cc2-c2ccc(Cl)cc2)cc1", "Potency": "7.5 µM (active)"}, {"smiles": "CC(=O)N[C@@H](CCC(N)=O)C(=O)O", "Potency": "inactive"}, {"smiles": "Cc1cc(=O)oc2cc(O[C@@H]3SC[C@@H](O)[C@H](O)[C@H]3O)ccc12", "Potency": "inactive"}, {"smiles": "COc1cc2c(cc1OC)CN(C(=O)[C@H](C)N[C@@H](CCc1ccccc1)C(=O)O)[C@H](C(=O)O)C2", "Potency": "inactive"}, {"smiles": "O=C(O)c1[nH]n(-c2ccc(S(=O)(=O)O)cc2)c(=O)c1N=Nc1ccc(S(=O)(=O)O)cc1", "Potency": "inactive"}, {"smiles": "CC1CC(=O)NN=C1c1ccc(NCC(C)(C)NCC(O)COc2cc(Cl)ccc2C#N)cc1", "note": "(stereo not drawn)", "Potency": "inactive"}, {"smiles": "CC(=O)c1cc2ccccc2s1", "Potency": "inactive"}, {"smiles": "CC(COc1ccccc1)NN", "note": "(stereo not drawn)", "Potency": "inactive"}, {"smiles": "CCCCCCCCCCCCCCCCCCN(C)C", "Potency": "inactive"}, {"smiles": "C[C@@H]1CCC[C@H](C)N1CCCC(O)(c1ccccc1)c1ccccn1", "note": "(stereo partly drawn)", "Potency": "inactive"}, {"smiles": "CCO[C@H](Cc1ccc(OCCc2ccc(OS(C)(=O)=O)cc2)cc1)C(=O)O", "Potency": "inactive"}, {"smiles": "C=C(C)C(=O)OCC(O)CO", "note": "(stereo not drawn)", "Potency": "inactive"}, {"smiles": "CC(=O)Nc1c(I)c(NC(C)=O)c(I)c(C(=O)O)c1I", "Potency": "inactive"}, {"smiles": "CCCCN(CCCC)C(C(N)=O)c1ccc(OC)cc1", "note": "(stereo not drawn)", "Potency": "inactive"}, {"smiles": "CCN1CCN(C(=O)N[C@@H](C(=O)N[C@@H]2C(=O)N3[C@@H]2SC(C)(C)[C@H]3C(=O)O)c2ccccc2)C(=O)C1=O", "Potency": "inactive"}, {"smiles": "Cc1cccc(C)c1NC(=O)c1ccc(N)cc1", "Potency": "inactive"}, {"smiles": "CC(C)=CCNc1ncnc2c1ncn2[C@@H]1O[C@H](CO)[C@@H](O)[C@H]1O", "Potency": "1.06 µM (active)"}, {"smiles": "CC(C)=CCC/C(C)=C/CC/C(C)=C/CCC(=O)OC/C=C(\\C)CCC=C(C)C", "Potency": "inactive"}]}]}
